Data from PubChem BioAssay.
Entries with a potency or affinity are not part of this list. Results filed as inconclusive are left out. Activity calls are given as the source filed them. Unless noted, no rule for the calls is given here.

Tests used:
[1] = cytotoxicity in PAX8-dependent RMG-1 cells, dose response, cell-based, cherry-pick (AID 687029;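 active = signal drop whose fitted half-maximal concentration is at most twice the top valid dose, in every test run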;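 also: cells exposed to compound for 96 hours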)
[2] = cytotoxicity in IOSE-T80 ovarian epithelial cells, dose response, selectivity assay for PAX8 inhibitor project, cell-based, cherry-pick (AID 687032;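 active = fitted half-maximal concentration for viability loss no higher than twice the top valid dose, in every repeat run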;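 also: cells exposed to compound for 96 h before reading; 0% = neutral control wells and -100% = 2 µM mitoxantrone kill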)
[3] = inhibitors of CMV-promoter luciferase reporter, dose response, counter-screen for Pax8 inhibitor project, cell-based, HEK293, luminescence, dry powder (AID 743020;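 active = signal-lowering compounds whose fitted half-maximal concentration is at or below twice the top tested dose in every run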;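 also: HEK293 cells stably expressing the CMV luciferase reporter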)
[4] = non-specific cell cytotoxicity, dose response, cytotoxicity control for PAX8 inhibitor project, plate reader, dry powder samples (AID 743021)
[5] = IGROV1 ovarian cancer cell cytotoxicity, dose response, PAX8 inhibitor project, plate reader, dry powder samples (AID 743043);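 also: more negative means fewer viable cells or more cytotoxicity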
[6] = NIH:OVCAR-3 ovarian cancer cell cytotoxicity, dose response, PAX8 inhibitor project, plate reader, dry powder samples (AID 743044)
[7] = IOSE-T80 ovarian epithelial cell cytotoxicity, dose response, cytotoxicity control for PAX8 inhibitor project, plate reader, dry powder samples (AID 743045);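 also: 0% = neutral control median and -100% = positive control median; more negative values mean more cell killing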
[8] = A2780 ovarian cancer cell cytotoxicity, dose response, cytotoxicity control, plate reader, dry powder samples (AID 743046);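 also: 0% = neutral control wells and -100% = cytotoxic reference compound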
[9] = cytotoxicity in OVCAR8 ovarian cancer cells, dose response, PAX8 project, cell-based, plate reader, dry powder samples (AID 743197)
[10] = max activity: at 35 µM, hits give low values unless noted

Measured: max activity

C[C@@H]1CN([C@H](C)CO)C(=O)c2cc(NC(=O)CCCCCC(=O)Nc3ccccc3N)ccc2O[C@@H](C)CCCCO[C@H]1CN(C)Cc1ccc(Cl)c(Cl)c1
inactive: [1] | [2] | [3] | [4] | [5] | [6]; [10] -28.2% | [7] | [8]

COc1ccc(S(=O)(=O)Nc2ccc3c(c2)C(=O)N([C@H](C)CO)C[C@@H](C)[C@H](CN(C)S(=O)(=O)c2ccc(F)cc2)OCCCC[C@H](C)O3)cc1
inactive: [1] | [2] | [3] | [4] | [5] | [6]; [10] -24.5% | [7] | [8]

O=C(C[C@@H]1C[C@@H]2c3cc(NS(=O)(=O)c4ccc(F)cc4)ccc3O[C@@H]2[C@@H](CO)O1)NCc1ccc(-c2ccccc2)cc1
inactive: [1] | [2] | [3] | [4] | [5] | [6]; [10] -23.3% [at 16 µM, hits give low values] | [7]

COc1cccc(S(=O)(=O)N(C)C[C@H]2OCc3ccccc3-c3c(n(C)c4ccccc34)C(=O)N([C@H](C)CO)C[C@H]2C)c1
inactive: [1] | [2] | [3] | [4] | [5] | [6]; [10] 28.2% [at 2.1 µM, hits give low values] | [7]

C[C@H](CO)N1C[C@H](C)[C@@H](CN(C)Cc2ccc(Cl)c(Cl)c2)OCCCC[C@H](C)Oc2ccc(NS(=O)(=O)c3ccc(Cl)cc3)cc2C1=O
inactive: [1] | [2] | [3] | [4] | [5] | [6]; [10] -25.3% | [7]

COc1ccc(-c2ccc3c(c2)[C@@H]2[C@@H](CCN2C(=O)NC2CCCCC2)[C@@H](CO)N3C)cc1
inactive: [1] | [2] | [3] | [4] | [5] | [6]; [10] -44.1% [at 9 µM, hits give low values] | [7]

Cc1ccc(S(=O)(=O)N(C)C[C@H]2OCCCC[C@H](C)Oc3ccc(NS(=O)(=O)c4ccc(Cl)cc4)cc3C(=O)N([C@@H](C)CO)C[C@@H]2C)cc1
inactive: [1] | [2] | [3] | [4] | [5] | [6]; [10] 10.8% [at 2.1 µM, hits give low values] | [7] | [8]

C[C@@H]1CCCCO[C@H](CN(C)Cc2ccc(C(F)(F)F)cc2)[C@@H](C)CN([C@@H](C)CO)C(=O)c2cc(NS(=O)(=O)c3ccc(Cl)cc3)ccc2O1
inactive: [1] | [2] | [3] | [4] | [5] | [6]; [10] -151% | [7]

C[C@@H]1CCCCO[C@@H](CN(C)Cc2ccccc2)[C@@H](C)CN([C@@H](C)CO)C(=O)c2cc(NS(=O)(=O)c3ccc(Cl)cc3)ccc2O1
inactive: [1] | [2] | [3] | [4] | [5] | [6]; [10] 29.1% [at 0.26 µM, hits give low values] | [7]

C[C@H](CO)N1C[C@H](C)[C@@H](CN(C)Cc2ccc(Cl)c(Cl)c2)OCCCC[C@H](C)Oc2ccc(NS(=O)(=O)c3ccc(F)cc3)cc2C1=O
inactive: [1] | [2] | [3] | [4] | [5] | [6]; [10] -28.3% | [7]

O=C(Nc1ccc(C(F)(F)F)cc1)N1C[C@@H]2N[C@H](C1)C2c1ccc(-c2cccc(F)c2)cc1 (stereo partly specified)
inactive: [1] | [2] | [3] | [4] | [5] | [6]; NIH:OVCAR-3 ovarian cancer cell viability, at 8 µM, hits give low values -9.78% | [6]; NIH:OVCAR-3 ovarian cancer cell viability, at 35 µM, hits give low values -0.968% | [7] | [8] | [9]

CCOC(=O)Nc1ccc2c(c1)N(C(=O)CCCl)c1ccccc1[S@]2=O
inactive: [1] | [2] | [3] | [4]

C[C@H]1CN([C@@H](C)CO)C(=O)Cc2cc(NC(=O)Nc3ccc4c(c3)OCO4)ccc2O[C@@H]1CN(C)CC1CCCCC1
inactive: [1] | [2] | [3] | [4] | [5] | [6]; [10] -10.1% | [7]

COc1cccc(/C=N/NC(=O)c2ccc(N3CCCC3=O)cc2)c1
inactive: [1] | [2] | [3] | [4]

COc1ccccc1C#Cc1ccc([C@@H]2[C@@H](C#N)N(C(=O)C3CCCCC3)[C@H]2CO)cc1
inactive: [1] | [2] | [3] | [4] | [5] | [6]; [10] 26.7% [at 30 µM, hits give low values] | [6]; [10] | [7] | [8] | [9]

CN(C)N=Nc1nc[nH]c1C(N)=O
inactive: [1] | [2] | [3] | [4]

COc1ccc(NC(=O)Nc2ccc3c(c2)C(=O)N([C@H](C)CO)C[C@@H](C)[C@@H](CN(C)C(=O)Cc2ccccc2)OCCCC[C@H](C)O3)cc1
inactive: [1] | [2] | [3] | [4] | [5] | [6]; [10] -34.5% | [7]

O=C(C[C@@H]1CC[C@H]2[C@@H](COC[C@H](O)CN2C(=O)Nc2ccc(Cl)c(Cl)c2)O1)NCc1ccc(Cl)cc1
inactive: [1] | [2] | [3] | [4] | [5] | [6]; [10] -36.1% | [7]

COc1cccc(S(=O)(=O)N(C)C[C@@H]2Oc3cc(C4=CCCCC4)ccc3S(=O)(=O)N([C@@H](C)CO)C[C@H]2C)c1
inactive: [1] | [2] | [3] | [4] | [5] | [6]; [10] -34.5% [at 0.5 µM, hits give low values] | [7] | [8]

COc1ccc2c(c1)C(C)=CC(C)(C)N2S(=O)(=O)c1ccc(Br)cc1
inactive: [1] | [2] | [3] | [4] | [5]

C[C@H](CO)N1C[C@H](C)[C@H](CN(C)S(=O)(=O)c2ccccc2)OCCCC[C@H](C)Oc2ccc(NS(=O)(=O)c3ccc(Cl)cc3)cc2C1=O
inactive: [1] | [2] | [3] | [4] | [5] | [6]; [10] -18.9% | [7]

CN1C(=O)c2cc(NC(=O)c3cccc(Cl)c3)ccc2OC[C@@H]2O[C@H](CC(=O)NC3CCCCC3)CC[C@@H]21
inactive: [1] | [2] | [3] | [4] | [5] | [6]; [10] -25.7% | [7]

C[C@@H]1CCCCO[C@@H](CN(C)C(=O)Nc2ccc(C(F)(F)F)cc2)[C@H](C)CN([C@H](C)CO)C(=O)c2cc(NS(=O)(=O)c3ccccc3)ccc2O1
inactive: [1] | [2] | [3] | [4] | [5] | [6]; [10] 50.6% [at 8 µM, hits give low values] | [7] | [8]

Cc1ccccc1-c1ccc2c(c1)O[C@H](CN(C)C(=O)Nc1ccc(C(F)(F)F)cc1)[C@H](C)CN([C@H](C)CO)S2(=O)=O
inactive: [1] | [2] | [3] | [4] | [5] | [6]; [10] -27.3% | [7]

C[C@@H]1CN([C@@H](C)CO)C(=O)c2cc(NC(=O)Nc3ccc(C(F)(F)F)cc3)ccc2O[C@@H](C)CCCCO[C@H]1CN(C)C(=O)c1ccccc1
inactive: [1] | [2] | [3] | [4] | [5] | [6]; [10] 12.6% [at 0.26 µM, hits give low values] | [7]

C[C@@H]1CCCCO[C@@H](CN(C)Cc2ccc(Cl)c(Cl)c2)[C@H](C)CN([C@H](C)CO)C(=O)c2cc(NS(=O)(=O)c3ccc(F)cc3)ccc2O1
inactive: [1] | [2] | [3] | [4] | [5] | [6]; [10] -22% | [7] | [8]

C[C@@H]1CCCCO[C@@H](CN(C)Cc2ccc(Cl)c(Cl)c2)[C@H](C)CN([C@@H](C)CO)C(=O)c2cc(NS(=O)(=O)c3ccccc3)ccc2O1
inactive: [1] | [2] | [3] | [4] | [5] | [6]; [10] -34.1% [at 0.26 µM, hits give low values] | [7] | [8]

C[C@@H]1CN([C@@H](C)CO)C(=O)c2c(c3ccccc3n2C)-c2ccccc2CO[C@H]1CN(C)S(=O)(=O)c1cccc(F)c1
inactive: [1] | [2] | [3] | [4] | [5] | [6]; [10] -19.9% [at 16 µM, hits give low values] | [7] | [8]

CCN(CC(=O)Nc1c(F)cccc1F)C(=O)c1cc(S(=O)(=O)N(CC)CC)ccc1N1CCCCC1
inactive: [1] | [2] | [3] | [4]

Cc1ccc(S(=O)(=O)Nc2ccc3c(c2)C(=O)N([C@H](C)CO)C[C@@H](C)[C@H](CN(C)S(=O)(=O)c2ccccc2)OCCCC[C@H](C)O3)cc1
inactive: [1] | [2] | [3] | [4] | [5] | [6]; [10] -31.1% | [7]

C[C@@H]1CCCCO[C@@H](CN(C)Cc2ccc(Cl)c(Cl)c2)[C@H](C)CN([C@H](C)CO)C(=O)c2cc(NC(=O)Nc3ccc(F)cc3)ccc2O1
inactive: [1] | [2] | [3] | [4] | [5] | [6]; [10] -37% | [7] | [8]

Cc1ccc(S(=O)(=O)N(C)C[C@@H]2OCCCC[C@H](C)Oc3ccc(NS(=O)(=O)c4cccs4)cc3C(=O)N([C@H](C)CO)C[C@H]2C)cc1
inactive: [1] | [2] | [3] | [4] | [5] | [6]; [10] 5.96% | [7] | [8]

C[C@@H]1CN([C@H](C)CO)C(=O)c2cc(NC(=O)Nc3ccc(F)cc3)ccc2O[C@@H](C)CCCCO[C@H]1CN(C)S(=O)(=O)c1ccc(Cl)cc1
inactive: [1] | [2] | [3] | [4] | [5] | [6]; [10] -22.1% [at 16 µM, hits give low values] | [7]

COCCNC(=O)C[C@@H]1C[C@H]2c3cc(NC(=O)Nc4ccc(C(F)(F)F)cc4)ccc3O[C@H]2[C@H](CO)O1
inactive: [1] | [2] | [3] | [4] | [5] | [6]; [10] -18.8% | [7] | [8]
